Activity calls are given as the source filed them. Rule for the calls: active = hit-call score of the fitted dose curve at least 0.9, where 1 is the maximum; inactive = score below 0.9.

Outcome and AC50 data for 40 compounds are collected here from PubChem BioAssay (EPA / NIEHS).

A short description of this assay: BSK_4H_SRB: Viability Assessment in the BioMAP Diversity Plus: 4H Assay (AID 2283027).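 For AC50: curves fitted both ways versus DMSO so AC50 may be loss or gain.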 Particulars: primary human endothelial cells (HUVEC). The method, then: BSK_4H is a cell-based, multiplexed-readout assay that uses umbilical vein endothelium, a human vascular primary cell, with measurements taken at 24 hours after chemical dosing in a 96-well plate.BSK_4H_SRB is an assay component measured in the BSK_4H assay. It measures […] related to cell death using Sulforhodamine staining technology.Data from the assay component BSK_4H_SRB was analyzed into 1 assay endpoint. This assay endpoint, BSK_4H_SRB, was analyzed with bidirectional fitting relative to DMSO as the negative control and baseline of activity. Using a type of viability reporter, gain or loss-of-signal activity can be used to understand changes in the signaling. Furthermore, this assay endpoint can be referred to as a primary readout, because this assay has produced multiple assay endpoints where this one serves a signaling function. To generalize the intended target to other relatable targets, this assay endpoint is annotated to the cell morphology intended target family, where the subfamily is cell conformation.
The levels of cell surface (or secreted, indicated by the prefix "s") biomarker endpoints were measured by ELISA. Overt cytotoxicity to cells in confluent adherent cultures (all systems other than the BT system) was assessed by measuring total protein levels using sulforhodamine B (SRB) staining in parallel cultures at the time of biomarker measurements, indicated as SRB endpoints. For proliferation assays for adherent cell types, individual cell types are cultured at sub-confluence and relative cell numbers quantified by SRB staining at time points optimized for each system (48 h: 3C and CASM3C systems; 72 h: BT and HDF3CGF systems; 96 h: SAg system). SRB was performed by staining cells with 0.1% SRB after fixation with 10% TCA and reading wells at 560 nm.Viability and proliferation of PBMC (T cells) was quantified by Alamar Blue reduction for the SAg and BT systems. For PBMC viability (referred to as PBMC Cytotoxicity within the assay endpoint names), cells were plated (75,000/well in a 96-well plate) and then chemical samples added for 1 h before addition of activators, SEB and TSST-1 (20 ng/mL final concentration each). Cells were incubated for 90 h. Then, Alamar Blue (20 uL/well) (Invitrogen, Cat DAL1100) was added for 6 h, and the plates were read with a fluorescence microplate reader at 546/580 nm (excitation/emission). For PBMC proliferation, cells were plated and activated as above but incubated for only 16 h prior to addition of Alamar Blue. Plates were read after 6 h.
With `O=C(O)CCN(C1(C(=O)NO)CCCC1)S(=O)(=O)c1ccc(Oc2ccc(F)cc2)cc1`, the result was inactive.
As for `Clc1nc(Cl)c(Cl)c(Cl)c1Cl`, the result was inactive.
Same read-out and setting: for `NC(=O)NO` the value was “inactive”.
In general, AC50 refers to the concentration giving half of the maximal activity seen. For the compound `CCOC(=O)c1ccc(C2CCC(NC[C@H](O)COc3ccc(O)c(NS(C)(=O)=O)c3)CC2)cc1` (stereo not given in full), the AC50 was 27.5 µM (active).
As for `CC(C)CCO`, the outcome was inactive.
Still for that read-out and setting: for `COC(=O)c1c(Cl)c(Cl)c(C(=O)OC)c(Cl)c1Cl` the value was “inactive”.
Still for that read-out and setting: the value for `CCOCCOCCOCCO` was “inactive”; that for `CC(=O)OC[C@H]1O[C@@](COC(C)=O)(O[C@H]2O[C@H](COC(C)=O)[C@@H](OC(C)=O)[C@H](OC(C)=O)[C@H]2OC(C)=O)[C@@H](OC(C)=O)[C@@H]1OC(C)=O` was “inactive”; that for `CC(C)=CCCC(C)CCO` (stereo not given) was “inactive”.
The same measure, in the same setting: the value for `O=C1OC(=O)C2C3C=CC(C3)C12` (stereo not given) was “inactive”.
On to `CC[C@H]1CC[C@H](NCc2cc3c(cc2OC)[C@H]2C[C@H]2C(=O)N3C)[C@H](c2ccccc2)N1`, for which the outcome was inactive.
Same read-out and setting: for `CCCCC(CC)COC(=O)CCCCCCCCC(=O)OCC(CC)CCCC` (stereo not given) the value was “inactive”.
`CN(C)c1ccc(N=NS(=O)(=O)O)cc1`: the outcome was inactive.
Take `CCCCCCCCCCCCCCCO`: the AC50 was 36.1 µM (active).
On the same count and under the same terms, the value for `CCc1cc(SCc2sc(-c3ccc(C(F)(F)F)cc3)nc2CN2CCN(c3ccc(OC)cc3)CC2)ccc1OCC(=O)O` was 11.8 µM (active).
As to `COC(=O)CC(=O)OC`, the result was inactive.
As for `CCCCCCc1ccc(O)cc1O`, the AC50 was 32.5 µM (active).
Take `CC(C)CCCCCCOC(=O)c1ccc(C(=O)OCCCCCCC(C)C)c(C(=O)OCCCCCCC(C)C)c1`: the outcome was inactive.
The same measure, in the same setting: for `CN(C)c1ccc(Cc2ccc(N(C)C)cc2)cc1` the value was “inactive”; for `C1=CCCC=CCCC=CCC1`, “inactive”.
With `Cn1c(=O)c2c(ncn2C)n(C)c1=O`, the result was inactive.
On to `CCCCC(CC)COC(=O)c1ccc(C(=O)OCC(CC)CCCC)cc1` (stereo not given), for which the outcome was inactive.
Same read-out and setting: for `C1N2CN3CN1CN(C2)C3` the value was “inactive”; for `O=C(O)c1cccc(N(Cc2cccnc2)c2ccc(OC(F)F)c(OC(F)F)c2)c1`, “inactive”.
Consider `CCOC(=O)CC(CC(=O)OCC)(OC(C)=O)C(=O)OCC`, for which the result was inactive.
For `CCOc1cccc(-n2cc(C(=O)N3CCN(c4cc(C(=O)O)c5ccccc5c4)CC3)nc2-c2ccc(C)cc2)c1`, the AC50 was 13.7 µM (active).
Regarding `Oc1ccc2c(c1)-c1ccccc1C2`, the AC50 is 10.2 µM (active).
With `CC(C)c1cccc(C(C)C)c1N1C(=O)c2ccc(O)cc2C1=O`, the concentration at half-maximal activity (AC50) is 12.8 µM (active).
Turning to `CC(C)=CCCC(C)=CC=O`, the outcome was inactive.
On the same count and under the same terms, the value for `CCN(C(=O)c1cc(C)cc(OC[C@H](C)Nc2ccncc2)c1)C(C)C` was “inactive”.
Same read-out and setting: for `O=C(O)CC(O)C(=O)O` (stereo not given) the value was “inactive”; for `COCCOc1cc2cc(C(=O)NC3CCN(C(C)C)CC3)n(CC(=O)Nc3ccc(Cl)cn3)c2cn1`, “inactive”.
`CC(C)(O)c1coc(S(=O)(=O)NC(=O)Nc2c3c(cc4c2CCC4)CCC3)c1`: the result was inactive.
On the same count and under the same terms, the value for `COc1ccc(-n2nc(C(F)F)cc2-c2ccc(S(C)=O)cc2)cc1` (stereo not given) was “inactive”; that for `Nc1ccc(Nc2ccccc2)cc1` was “inactive”; that for `CCCC(=O)OCC` was “inactive”.
With `Fc1ccccc1[C@@H](F)COC1CCC(Nc2ncnc3[nH]ncc23)CC1` (stereo not given in full), the AC50 was 30 µM (active).
For the compound `CC(C)=CCC/C(C)=C/CO`, the outcome was inactive.
On the same count and under the same terms, the value for `O=P(OC(CCl)CCl)(OC(CCl)CCl)OC(CCl)CCl` was “inactive”; that for `O=C1CCC(N2C(=O)c3ccccc3C2=O)C(=O)N1` (stereo not given) was “inactive”.
